TWEAK Fn14 block: blocks TWEAK-Fn14 interaction in a reporter cell assay | TWEAK-stimulated Fn14 reporter cells, luciferase luminescence, 8 h | inhibition, % at 10 µM | hit rate 2% among 360,000 | AID 1159606; in the data active = inhibition above about 50%
KKLEB cytotox: reduces viability of KKLEB cystic fibrosis airway cells; hit rate 0.36% among 360,000; activity change (cytotoxicity), % at 5 µM; KKLEB CF airway cells viability, ATPlite luminescence, overnight; hits give low values; cells stimulated with P. aeruginosa culture filtrate;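 active = corrected activity change at or below -50% at 5 µM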
HIF-2a inh: HIF-2a inhibition; AID 624352; hit rate 0.72% among 360,000; 786-0 RCC cells HIF-2a reporter, luciferase luminescence, overnight; inhibition, % at 18.8 µM;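 active = inhibition of the luminescence signal of 40% or more relative to plate controls, in a single-dose primary screen at 18.75 µM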
hiPSC survival: enhancers of human iPSC single-cell survival; hiPSC single-cell survival, ATPlite luminescence; 100% = ROCK inhibitor wells, 0% = DMSO; survival enhancement, % at 20 µM; hit rate 0.044% among 360,000; AID 602274; in the data active = survival enhancement above about 18%;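 note: cells exposed to compounds for 16 hours before the ATP read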
LGR2 antag: Drosophila LGR2 receptor signaling inhibition | hit rate 0.35% among 380,000 | AID 720647 | inhibition, % at 9.99 µM | HEK293 LGR2, CRE-luciferase, bursicon-stimulated, 4 h;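 active = drop in luminescence signal, shown as inhibition above about 50% in the replicate tests, limit read from the data, passing the limit was not always enough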;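 note: agonist challenge used bursicon conditioned medium at about half maximal strength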
CF NFkB block: inhibitors of cystic fibrosis induced NF-kB; inhibition, % at 5 µM; hit rate 0.86% among 360,000; KKLEB NF-kB-GFP reporter, PAF-induced, GFP fluorescence overnight;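 active = at least 50% inhibition at 5 µM, scaled per plate between neutral and stimulator controls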;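 note: PAF is a Pseudomonas aeruginosa culture filtrate used as stimulus; plate controls were PAF-stimulated DMSO wells for no effect and unstimulated DMSO wells for full effect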
Mdm2 MdmX conf: Mdm2/MdmX (human) interaction inhibition, confirmed; shares compounds with HIF-2a inh; SaOS-2 split-luciferase Mdm2/MdmX complementation, luminescence; inhibition, % at 8 µM; hit rate 99% among 740; AID 504601;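 active = mean inhibition of the luminescence signal across two replicates at or above 26 percent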
Target sequence (O15151 whole entry, looked up): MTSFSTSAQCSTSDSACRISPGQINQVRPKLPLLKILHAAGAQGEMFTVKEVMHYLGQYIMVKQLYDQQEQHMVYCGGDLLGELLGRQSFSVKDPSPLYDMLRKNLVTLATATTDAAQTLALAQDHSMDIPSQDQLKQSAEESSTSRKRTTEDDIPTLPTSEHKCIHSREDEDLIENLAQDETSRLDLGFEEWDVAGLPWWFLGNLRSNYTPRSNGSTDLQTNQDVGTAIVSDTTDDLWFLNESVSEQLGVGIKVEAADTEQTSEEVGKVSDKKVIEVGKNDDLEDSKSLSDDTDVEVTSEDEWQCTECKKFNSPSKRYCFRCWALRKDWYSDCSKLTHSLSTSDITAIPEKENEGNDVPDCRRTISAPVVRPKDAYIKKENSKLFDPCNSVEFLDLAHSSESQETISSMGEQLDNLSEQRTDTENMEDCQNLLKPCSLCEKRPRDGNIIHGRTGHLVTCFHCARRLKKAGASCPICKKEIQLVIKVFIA
Target sequence (Q00987 whole entry, looked up): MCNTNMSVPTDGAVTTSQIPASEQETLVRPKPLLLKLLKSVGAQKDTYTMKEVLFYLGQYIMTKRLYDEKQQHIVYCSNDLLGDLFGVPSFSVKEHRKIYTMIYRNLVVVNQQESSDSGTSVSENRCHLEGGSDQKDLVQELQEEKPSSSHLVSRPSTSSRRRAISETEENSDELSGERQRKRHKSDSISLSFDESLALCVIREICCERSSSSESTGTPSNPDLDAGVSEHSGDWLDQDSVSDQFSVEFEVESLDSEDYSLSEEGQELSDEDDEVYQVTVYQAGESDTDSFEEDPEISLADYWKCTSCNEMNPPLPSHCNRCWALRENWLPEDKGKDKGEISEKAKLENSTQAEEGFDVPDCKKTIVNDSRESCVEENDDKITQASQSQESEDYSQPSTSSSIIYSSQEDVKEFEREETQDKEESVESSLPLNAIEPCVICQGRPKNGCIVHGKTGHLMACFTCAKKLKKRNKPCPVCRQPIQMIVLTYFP
HIF-2a inh conf: HIF-2a inhibition, single concentration confirmation; shares compounds with HIF-2a inh; 786-0 RCC cells, HIF-2a luciferase reporter luminescence, overnight; inhibition, % at 18.8 µM; hit rate 56% among 1,800; AID 651580;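 active = mean inhibition across four replicates of at least 40 percent at the single tested concentration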
HIF-1a counter: counter-screen for HIF-2a inhibitors: HIF-1a inhibition in MiaPaCa-2 cells. AID 651589. MiaPaCa-2 HIF-1a luciferase reporter, desferoxamine, overnight. hit rate 72% among 1,800. inhibition, % at 18.8 µM. shares compounds with HIF-2a inh;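 active = mean inhibition of the reporter signal across four replicates at the single tested dose of 50% or more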
* = called active by the depositor; u = inconclusive; x = not tested or not shown. The list is not random: actives were taken first. Their share in the collection is about 2.3%.

SMILES	TWEAK Fn14 block	KKLEB cytotox	HIF-2a inh	hiPSC survival	LGR2 antag	CF NFkB block	HIF-2a inh conf	HIF-1a counter	others
O=C(C[C@H]1CC[C@@H]2[C@H](COC[C@@H](O)CN2Cc2cc(F)cc(F)c2)O1)NCc1cccc(F)c1	x	x	x	x	-7	x	x	x
Cn1cnc([N+](=O)[O-])c1S(=O)(=O)Oc1ccccc1	27	4	25	-4	17	42	x	x
CN(C)S(=O)(=O)c1cccc(-c2cn3cc(Cl)ccc3n2)c1	-25	8	-158	-1	x	-3	x	x
Cc1ccc(C(=O)NCCc2cccs2)cc1	85*	-24	44*	-5	75*	-13	62*	57*
C/C=C/c1ccc2c(c1)O[C@@H](CN(C)C(=O)Nc1ccc(C(F)(F)F)cc1)[C@H](C)CN([C@H](C)CO)S2(=O)=O	x	x	x	x	22	x	x	x
CO[C@H]1CN(C)C(=O)c2cc(NC(C)=O)ccc2OC[C@H](C)N(CCc2ccccc2)C[C@@H]1C	x	x	x	x	-1	x	x	x
O=C(C[C@@H]1CC[C@@H]2[C@H](COC[C@@H](O)CN2S(=O)(=O)c2ccc(Cl)cc2)O1)NCCN1CCCCC1	x	x	x	x	-7	x	x	x
Cc1ccc(C2C(C#N)=C(N)N(c3ncn[nH]3)C3=C2C(=O)CC(C)(C)C3)cc1 (stereo not drawn)	-2	-4	44*	4	x	8	3	0
Clc1ccc(Nc2ncnc3c2cnn3-c2ccccc2)cc1	46	19	-310	0	-17	-7	x	x
COc1ccc2sc(N(CCCN(C)C)C(=O)c3ccc(S(=O)(=O)N4CCc5ccccc5C4)cc3)nc2c1	-263	-98*	82*	-1	5	74*	32	106*	Mdm2 MdmX conf=95*
Cc1ccccc1NC1=C/C(=N\S(=O)(=O)c2cccs2)c2ccccc2C1=O	102*	-93*	93*	1	x	94*	x	x	Mdm2 MdmX conf=103*
CSCCNCc1c(C(=O)N2CCOCC2)nc2c(C)cccn12	14	-3	12	-1	4	2	x	x
COc1ccc(OC)c(C2CC(=O)c3c([nH]c(C(=O)OCC4CCCO4)c3C)C2)c1 (stereo not drawn)	39	2	-91	-1	6	15	x	x
Cc1ccc(C(=O)O)cc1N1C(=O)c2cccc3c([N+](=O)[O-])ccc(c23)C1=O	13	20	7	0	-3	-27	x	x
Cn1nnnc1Sc1ncnc2scc(-c3ccc([N+](=O)[O-])cc3)c12	92*	-63*	92*	-6	91*	71*	97*	100*	Mdm2 MdmX conf=103*
O=[N+]([O-])/C=C/c1cn(Cc2ccc(Cl)cc2)c2ccccc12	37	5	51*	-3	25	25	29	85*
CCC(=O)N1CC2(C1)CN(Cc1ccccc1Cl)[C@@H](CO)c1c2c2ccc(OC)cc2n1C	x	x	x	x	13	x	x	x
N#CC1=C(c2ccccc2)/C(=C/c2ccccc2)OC1=O	83*	-7	89*	0	-12	42	4	106*
COc1ccc(Nc2oc(COc3ccccc3OC)nc2C#N)cc1	55*	5	59*	0	x	-4	62*	57*
O=C(C[C@H]1CC[C@H]2[C@@H](COC[C@H](O)CN2C(=O)Cc2ccccc2)O1)NC1CCCC1	x	x	x	x	6	x	x	x
O=C(O)COc1ccc(-c2nccc(-c3ccccn3)n2)cc1	61*	-2	87*	4	-20	-3	90*	59*
CCc1nc2ccc(C(=O)Nc3cc(-c4ccccc4)ccc3OC)cn2c1N(C)CCC(C)C	3	8	4	-1	6	5	x	x
Cc1ccc(-n2nc3ccc(N)cc3n2)c(C)c1	87*	5	56*	-1	-51	-37	76*	17
CCOC(=O)c1c2c(n(C)c1C)C(=O)C(=O)c1ccc(Br)cc1-2	87*	-78*	12	-3	x	97*	x	x	Mdm2 MdmX conf=97*
O=C(C[C@@H]1C=C[C@H](NC(=O)c2ccncc2)[C@@H](CO)O1)Nc1ccc(-c2ccccc2)cc1	x	x	x	x	-10	x	x	x
SMILES	TWEAK Fn14 block	KKLEB cytotox	HIF-2a inh	hiPSC survival	LGR2 antag	CF NFkB block	HIF-2a inh conf	HIF-1a counter	others
COc1ccc2c3c(n(C)c2c1)[C@@H](CO)N(C(=O)NC(C)C)CC31CN(C(=O)NC(C)C)C1	x	x	x	x	9	x	x	x
Cc1cc(C)c(C(=O)/C=C/c2cccc3ccccc23)c(=O)[nH]1	95*	-26	85*	-2	67*	44	92*	105*	Mdm2 MdmX conf=103*
COc1ccc(/C=C/C(=O)C23CC4CC(CC(C4)C2)C3)cc1CN1CCOCC1	26	-6	44*	-1	16	13	2	42
C=CCn1c(-c2ccc(N)cc2)nc2ccccc21	-37	2	-211	-2	-67	-7	x	x
Cc1ccc(-n2c(O)c(C=Nc3ccccc3-c3n[nH]c(=S)[nH]c3=O)c3ccccc3c2=O)c(C)c1	36	-14	43*	2	8	2	15	85*
Cc1ccc(NC(=O)[C@H](Cc2c[nH]c3ccccc23)NC(=O)[C@@H]2Cc3ccccc3CN2)c(C)c1	3	-4	-47	0	0	-24	x	x	Mdm2 MdmX conf=98*
CC1(C)COC(c2cc([N+](=O)[O-])ccc2Cl)=N1	-20	-8	10	6	-14	12	x	x
C[C@@H]1CN([C@@H](C)CO)C(=O)c2cc(NC(=O)Nc3ccccc3)ccc2O[C@@H](C)CCCCO[C@@H]1CN(C)C(=O)Nc1ccccc1	x	x	x	x	10	x	x	x
Cc1ccc(C(=O)N/C(=C\c2ccc(-c3ccc(Br)cc3)o2)C(=O)NCCCN(C)C)cc1	-279	-19	33	-4	u	15	x	x	Mdm2 MdmX conf=103*

High-throughput results as filed in PubChem.
